Reference: PubChem BioAssay (NCI)
The panel holds about 83,000 compounds, 20% with a hit somewhere; the sample as a whole holds those more often.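 Results are percent growth after 48 hours of single-concentration exposure. 100 means growth as in untreated cells, lower positive values show inhibition; negative values down to -100 show cell death.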 Active and inactive are the calls of the source. Rule for the calls: active = growth percent below 10; inactive = the rest.

Assays:
Assay in all cases: NCI-60 one-dose screen, 48 h (100 = growth as untreated, 0 = no growth, -100 = all killed)
Conditions in all cases: 10 µM unless noted
[1] = tested on: NCI-H23 lung
[2] = tested on: NCI-H226 lung
[3] = tested on: NCI-H322M lung
[4] = tested on: HOP-62 NSCLC
[5] = tested on: NCI-H460 lung
[6] = tested on: HOP-92 NSCLC
[7] = tested on: NCI-H522 lung
[8] = tested on: A549/ATCC NSCLC
[9] = tested on: 786-0 renal
[10] = tested on: COLO 205 colon

Measured: growth

Cc1cccc(CC(=O)c2ccccc2)n1
inactive: [1] 94.5% | [2] 95.8% | [3] 87.3% | [4] 78.4% | [5] 95.7% | [6] 82.2% | [7] 80.9% | [8] 74.2% | [9] 94.4% | [10] 103%

c1ccc2nc(Cn3cc[n+](Cc4ccc5ccccc5n4)c3)ccc2c1
inactive: [1] 48.7% | [2] 70.8% | [3] 95.3% | [4] 82.5% | [5] 77.7% | [6] 34.3% | [7] 34.5% | [8] 77.5% | [9] 101% | [10] 25.6%

O=C(NCCNc1nccc(-c2c(-c3cccc(O)c3)nc3sccn23)n1)c1cc(N2CCOCC2)cc(C(F)(F)F)c1
inactive: [1] 106% | [2] 106% | [3] 107% | [4] 136% | [5] 96.2% | [6] 87.7% | [7] 78.6% | [8] 88.6% | [9] 86.6% | [10] 32.7%

CC[C@@]1(O)C(=O)OCc2c1cc1n(c2=O)Cc2c-1nc1ccccc1c2/C=N/OC(C)(C)C
inactive: [3] 12.4%
active: [1] -4.17% | [2] -78.7% | [4] -24.1% | [5] 1.16% | [6] -11.8% | [7] -47.8% | [8] -11% | [9] 2.49% | [10] -26.9%

O=C(Nc1ccc(-n2cc(-c3ccncc3)c(-c3ccc(O)c(Cl)c3)n2)cc1)c1ccc(Cl)c(Cl)c1
inactive: [1] 43.7% | [2] 74.6% | [3] 71.5% | [4] 27.5% | [5] 22.3% | [6] 14.9% | [7] 26.3% | [8] 33.1% | [10] 64.9%
active: [9] -41.6%

COc1ccc(-c2nnc(NC(=O)CN3CCN(c4cc5c(cc4F)c(=O)c(C(=O)O)cn5C4CC4)CC3)s2)cc1OC
inactive: [1] 96.3% | [2] 87.8% | [3] 98.2% | [4] 95.6% | [5] 101% | [6] 106% | [7] 89.1% | [8] 100% | [9] 88.1% | [10] 104%

Cc1cc[n+](CCCC[n+]2ccc(C)cc2)cc1
inactive: [1] 96% | [2] 99% | [3] 97.1% | [4] 108% | [5] 108% | [6] 74.3% | [7] 120% | [8] 104% | [9] 95.8% | [10] 110%

NN=C(c1ccc(Cl)cc1)c1ccc(Cl)cc1
inactive: [1] 94.3% | [2] 108% | [3] 123% | [4] 108% | [5] 111% | [6] 97% | [7] 106% | [8] 82.2% | [9] 104% | [10] 110%

Nc1ccc(S(=O)(=O)Nc2ccnn2-c2ccccc2)cc1
inactive: [1] 107% | [2] 106% | [3] 95% | [4] 112% | [5] 108% | [6] 97.9% | [7] 101% | [8] 97.7% | [9] 105% | [10] 109%

COc1ccc(Cl)cc1NC(=O)c1cc2c([nH]1)-c1nc(N)sc1CCC2
inactive: [1] 86.4% | [2] 95.6% | [3] 87.1% | [4] 102% | [5] 109% | [6] 132% | [7] 64.3% | [8] 69.6% | [9] 99.7% | [10] 121%

CCOC(=O)n1cnc2c(Cl)ncnc21
inactive: [1] 245% | [2] 113% | [3] 109% | [4] 136% | [5] 108% | [6] 95.1% | [7] 108% | [8] 103% | [9] 159% | [10] 98.9%

CCOC(=O)c1cnc2c(OC)ccc(OC)c2c1Cl
inactive: [1] 110% | [2] 113% | [3] 120% | [4] 101% | [5] 108% | [6] 98.5% | [7] 120% | [8] 97.3% | [9] 117% | [10] 117%

C[C@H]1C=C(C[C@@H](O)CC#CC#CCCCCC[C@@H](O)[C@H]2CCC(=O)O2)C(=O)O1
inactive: [1] 99.9% | [2] 98.6% | [3] 114% | [4] 94.5% | [5] 118% | [6] 99.9% | [7] 78.7% | [8] 111% | [9] 190% | [10] 115%

CCn1cc(C(=O)O)c(=O)c2cc(F)c(N3CCN(CC(=O)Nc4ccc(C(C)=O)cc4)CC3)cc21
inactive: [1] 93% | [2] 86.3% | [3] 101% | [4] 101% | [5] 107% | [6] 92.8% | [7] 96.9% | [8] 94.6% | [9] 98% | [10] 121%

COc1ccc2c(c1)nnc1c3cccnc3[nH]c21
inactive: [1] 25.5% | [2] 19.7% | [3] 43.3% | [8] 40.8%
active: [4] 6.44% | [5] -49.4% | [6] -36.5% | [7] -34.4% | [9] -37.2% | [10] -62.3%

CCc1c2cc(Cl)ccc2n2cc(Cc3ccccc3)[nH]c(=O)c12
inactive: [1] 94.3% | [2] 100% | [3] 83.7% | [4] 103% | [5] 90.9% | [6] 96% | [7] 104% | [8] 106% | [9] 109% | [10] 97.5%

CC1=C2C(=C[C@@](C)(CO)[C@@H]2OC(=O)N(C)CCN(C)C(=O)OC(C)(C)C)C(=O)[C@](C)(O)C12CC2
inactive: [1] 11.8% | [2] 106% | [3] 59.7% | [7] 57.7% | [8] 10.4% | [9] 65.1% | [10] 40.1%
active: [4] 9.97% | [5] 3.77% | [6] 8.11%

Nc1nc(Cl)c2c(C(F)(F)F)cn(CC3CCNCC3)c2n1
inactive: [1] 47.5% | [2] 111% | [3] 100% | [4] 103% | [5] 103% | [6] 57.9% | [8] 94.2% | [9] 95.5% | [10] 94%
active: [7] 5.07%

COc1ccc(Cl)cc1NC(=O)c1cc2c([nH]1)-c1nc(NC(=O)C(C)(C)C)sc1CC2
inactive: [1] 57.8% | [2] 57.7% | [3] 75.5% | [4] 61.7% | [5] 18.3% | [6] 51.4% | [7] 38% | [8] 60.6% | [9] 93.2% | [10] 78.1%

CCCCCn1ncc(-c2c(O)c(O)cc3c(O)c(-c4c(C)cc5c(-c6cnn(CCCCC)n6)c(O)c(O)cc5c4O)c(C)cc23)n1
inactive: [3] 33.7%
active: [1] -15.1% | [2] -3.01% | [4] 4.15% | [5] -3.01% | [6] -23.8% | [7] -56.2% | [8] 6.6% | [9] -10.2% | [10] -6.73%

CCOC(=O)c1noc2c1CCc1cn(Cc3cc(OC)cc(OC)c3)cc1-2
inactive: [1] 97.6% | [2] 101% | [3] 102% | [4] 95.6% | [5] 109% | [6] 104% | [7] 46.5% | [8] 103% | [9] 101% | [10] 115%

Nc1ncnc2c1c(-c1ccc(Oc3ccccc3)cc1)nn2C[C@@H]1SSC[C@H]1O
inactive: [1] 40.6% | [3] 36.9% | [4] 37.6% | [7] 10.1% | [8] 21.4% | [9] 42.7% | [10] 52%
active: [2] -3.02% | [5] 3.61% | [6] -6.86%

O=C(Nc1ccc(-n2cc(-c3ccncc3)c(-c3ccc(O)c(Cl)c3)n2)cc1)Nc1ccc(Cl)c(C(F)(F)F)c1
active: [5] -1.85% | [6] -22.9% | [7] 9.38% | [9] -31.5%
inactive: [1] 16.2% | [2] 50.2% | [3] 27.3% | [4] 28.3% | [8] 16.7% | [10] 41.3%

Nn1c(CN2CCN(c3cc4c(cc3F)c(=O)c(C(=O)O)cn4C3CC3)CC2)n[nH]c1=S
inactive: [1] 95.2% | [2] 107% | [3] 93.3% | [4] 96.4% | [5] 109% | [6] 116% | [7] 85.8% | [8] 101% | [9] 97.3% | [10] 121%

Cc1cc(N2CCOCC2)nc(N(CCNc2ccnc3cc(Cl)ccc23)Cc2ccco2)n1
inactive: [1] 58% | [2] 60.5% | [3] 41.8% | [4] 36.5% | [5] 47.3% | [6] 46.7% | [7] 13.9% | [8] 50.7%
active: [9] 5.93% | [10] -4.11%
